From ChEMBL document CHEMBL3988442, “University of Dundee, Small-Polar-MMV Screening Library” (2021)
For some of these results: Potency and affinity values are given separately.

Key:
Design in all cases: scale not given: direction of the effect not stated beside the values
[1] = molecular target: Protein translocase subunit SecA (Escherichia coli (strain K12)) (UniProt P10408); test: Assay to Identify E. coli SecA ATPase Inhibitors; assay type: functional; conditions: 30 µM
[2] = molecular target: T1, Ubiquitin-activating enzyme e1, putative (Leishmania donovani (strain BPK282A1)) (UniProt E9BSI1); test: Leishmania donovani Ubiquitin Activating Enzyme (LdE1); assay type: functional; conditions: 30 µM
T1 sequence (whole entry): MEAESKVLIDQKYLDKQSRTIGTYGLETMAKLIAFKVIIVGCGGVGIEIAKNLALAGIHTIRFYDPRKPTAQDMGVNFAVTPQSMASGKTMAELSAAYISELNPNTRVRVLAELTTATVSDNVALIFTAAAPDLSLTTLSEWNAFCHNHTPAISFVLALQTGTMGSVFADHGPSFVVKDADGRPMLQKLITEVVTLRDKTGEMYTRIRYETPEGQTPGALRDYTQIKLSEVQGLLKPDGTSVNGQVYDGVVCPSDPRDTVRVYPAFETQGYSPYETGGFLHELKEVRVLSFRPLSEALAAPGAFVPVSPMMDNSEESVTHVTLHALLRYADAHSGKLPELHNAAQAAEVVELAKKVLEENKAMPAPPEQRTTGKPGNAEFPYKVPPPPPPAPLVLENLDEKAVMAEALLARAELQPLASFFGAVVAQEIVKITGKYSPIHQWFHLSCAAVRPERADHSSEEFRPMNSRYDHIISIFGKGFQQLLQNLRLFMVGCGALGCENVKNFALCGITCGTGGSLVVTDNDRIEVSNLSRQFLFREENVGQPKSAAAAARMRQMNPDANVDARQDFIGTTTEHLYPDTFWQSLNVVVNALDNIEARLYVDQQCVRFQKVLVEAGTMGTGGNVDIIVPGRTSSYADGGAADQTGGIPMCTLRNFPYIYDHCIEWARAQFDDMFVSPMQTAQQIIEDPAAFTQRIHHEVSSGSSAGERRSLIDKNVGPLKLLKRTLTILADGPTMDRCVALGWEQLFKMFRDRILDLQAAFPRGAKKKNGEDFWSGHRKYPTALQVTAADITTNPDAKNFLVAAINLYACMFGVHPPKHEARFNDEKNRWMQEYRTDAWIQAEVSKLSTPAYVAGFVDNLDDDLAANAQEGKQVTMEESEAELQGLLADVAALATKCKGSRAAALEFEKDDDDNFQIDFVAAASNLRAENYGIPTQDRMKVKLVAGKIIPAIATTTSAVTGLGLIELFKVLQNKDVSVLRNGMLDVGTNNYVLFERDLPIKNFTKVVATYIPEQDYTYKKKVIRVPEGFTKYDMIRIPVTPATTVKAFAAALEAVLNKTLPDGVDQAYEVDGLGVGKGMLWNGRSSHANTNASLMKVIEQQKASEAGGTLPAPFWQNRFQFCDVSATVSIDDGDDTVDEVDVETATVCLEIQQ

[3] = molecular target: Sialic acid-binding Ig-like lectin 9 (Homo sapiens) (UniProt Q9Y336); test: Hs-Siglec9 ALPHAscreen SOP 20170721; conditions: 10 µM
Trypanosoma cruzi = test: Trypanosoma cruzi phosphomannomutase and mannose-1-phosphate guanylyltransferase assay; assay type: functional; conditions: 10 µM
[4] = molecular target: T2, Arginase-2, mitochondrial (Homo sapiens) (UniProt P78540); test: in vitro enzyme assay to detect the production of urea directly proportional to the activity of Arginase II; assay type: functional; conditions: 33.3 µM; also: in the data most compounds retested in dose-response had high values
T2 sequence (whole entry): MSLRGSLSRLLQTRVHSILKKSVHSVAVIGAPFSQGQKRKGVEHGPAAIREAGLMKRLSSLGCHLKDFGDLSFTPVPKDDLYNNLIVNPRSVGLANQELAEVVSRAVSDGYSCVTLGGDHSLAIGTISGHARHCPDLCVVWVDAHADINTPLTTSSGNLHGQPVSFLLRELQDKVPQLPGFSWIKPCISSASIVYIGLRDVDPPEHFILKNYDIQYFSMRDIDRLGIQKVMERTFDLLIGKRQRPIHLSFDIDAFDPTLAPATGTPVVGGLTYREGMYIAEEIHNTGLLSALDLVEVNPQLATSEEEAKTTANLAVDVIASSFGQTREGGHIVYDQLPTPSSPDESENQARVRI

[5] = molecular target: T3, Proteasome subunit beta (Trypanosoma cruzi) (UniProt O96673); test: Trypanosoma cruzi proteasome chymotrypsin-like activity (TcProtChymo) assay.; also: in the data most compounds retested in dose-response had high values; assay type: functional; conditions: 9.37 µM
T3 sequence (whole entry): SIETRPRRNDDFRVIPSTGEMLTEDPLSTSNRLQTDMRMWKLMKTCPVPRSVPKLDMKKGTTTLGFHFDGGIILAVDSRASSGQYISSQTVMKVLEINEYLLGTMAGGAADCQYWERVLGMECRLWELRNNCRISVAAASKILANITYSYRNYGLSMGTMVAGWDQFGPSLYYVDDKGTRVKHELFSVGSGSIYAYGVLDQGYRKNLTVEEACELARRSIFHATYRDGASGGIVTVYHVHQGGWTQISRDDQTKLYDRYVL

Homo sapiens = species on record: Homo sapiens; test: To identify inhibition of the IFN signalling (Jak-Stat) pathway via expression of an eGFP reporter gene under the control of an IFN-stimulated response element (ISRE) containing MxA promoter.; assay type: functional; conditions: 30 µM
[6] = molecular target: T4, Tyrosyl-tRNA synthetase, putative (Trypanosoma cruzi (strain CL Brener)) (UniProt Q4DSP6); test: Trypanosoma cruzi tyrosyl tRNA synthetase (TcYRS) _High Tyrosine SOP; assay type: functional; conditions: 30 µM; also: in the data most compounds retested in dose-response had high values
T4 sequence (whole entry): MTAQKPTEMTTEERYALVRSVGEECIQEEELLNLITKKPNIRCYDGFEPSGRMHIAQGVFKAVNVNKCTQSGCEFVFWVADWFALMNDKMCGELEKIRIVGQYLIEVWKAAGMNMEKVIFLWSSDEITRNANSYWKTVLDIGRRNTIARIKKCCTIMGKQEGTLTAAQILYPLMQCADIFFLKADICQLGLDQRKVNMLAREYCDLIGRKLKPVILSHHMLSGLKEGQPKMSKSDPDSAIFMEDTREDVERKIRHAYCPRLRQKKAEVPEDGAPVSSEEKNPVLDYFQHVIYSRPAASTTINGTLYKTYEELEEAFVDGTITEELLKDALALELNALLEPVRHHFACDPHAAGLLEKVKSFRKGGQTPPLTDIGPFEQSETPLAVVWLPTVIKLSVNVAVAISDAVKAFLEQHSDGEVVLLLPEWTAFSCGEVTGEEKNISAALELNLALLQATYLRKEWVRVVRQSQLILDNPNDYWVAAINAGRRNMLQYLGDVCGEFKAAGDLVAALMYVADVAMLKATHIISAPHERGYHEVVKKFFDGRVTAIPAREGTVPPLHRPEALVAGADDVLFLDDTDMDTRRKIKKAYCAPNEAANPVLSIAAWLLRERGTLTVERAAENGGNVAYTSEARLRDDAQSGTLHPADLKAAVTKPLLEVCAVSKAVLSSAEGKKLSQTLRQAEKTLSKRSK

[7] = molecular target: T4, Tyrosyl-tRNA synthetase, putative (Trypanosoma cruzi (strain CL Brener)); test: Trypanosoma cruzi tyrosyl tRNA synthetase (TcYRS) SOP; assay type: functional; conditions: 30 µM
[8] = molecular target: Chromo domain-containing protein 1 (Saccharomyces cerevisiae (strain ATCC 204508 / S288c) (Baker's yeast)) (UniProt P32657); test: ScCHD-1 Enzyme Inhibition Assay; assay type: functional; conditions: 30 µM; also: in the data most compounds retested in dose-response had high values
Chain of Chromo domain-containing protein 1 (Saccharomyces cerevisiae (strain ATCC 204508 / S288c) (Baker's yeast)) (P32657 whole entry, the tested form may be a part): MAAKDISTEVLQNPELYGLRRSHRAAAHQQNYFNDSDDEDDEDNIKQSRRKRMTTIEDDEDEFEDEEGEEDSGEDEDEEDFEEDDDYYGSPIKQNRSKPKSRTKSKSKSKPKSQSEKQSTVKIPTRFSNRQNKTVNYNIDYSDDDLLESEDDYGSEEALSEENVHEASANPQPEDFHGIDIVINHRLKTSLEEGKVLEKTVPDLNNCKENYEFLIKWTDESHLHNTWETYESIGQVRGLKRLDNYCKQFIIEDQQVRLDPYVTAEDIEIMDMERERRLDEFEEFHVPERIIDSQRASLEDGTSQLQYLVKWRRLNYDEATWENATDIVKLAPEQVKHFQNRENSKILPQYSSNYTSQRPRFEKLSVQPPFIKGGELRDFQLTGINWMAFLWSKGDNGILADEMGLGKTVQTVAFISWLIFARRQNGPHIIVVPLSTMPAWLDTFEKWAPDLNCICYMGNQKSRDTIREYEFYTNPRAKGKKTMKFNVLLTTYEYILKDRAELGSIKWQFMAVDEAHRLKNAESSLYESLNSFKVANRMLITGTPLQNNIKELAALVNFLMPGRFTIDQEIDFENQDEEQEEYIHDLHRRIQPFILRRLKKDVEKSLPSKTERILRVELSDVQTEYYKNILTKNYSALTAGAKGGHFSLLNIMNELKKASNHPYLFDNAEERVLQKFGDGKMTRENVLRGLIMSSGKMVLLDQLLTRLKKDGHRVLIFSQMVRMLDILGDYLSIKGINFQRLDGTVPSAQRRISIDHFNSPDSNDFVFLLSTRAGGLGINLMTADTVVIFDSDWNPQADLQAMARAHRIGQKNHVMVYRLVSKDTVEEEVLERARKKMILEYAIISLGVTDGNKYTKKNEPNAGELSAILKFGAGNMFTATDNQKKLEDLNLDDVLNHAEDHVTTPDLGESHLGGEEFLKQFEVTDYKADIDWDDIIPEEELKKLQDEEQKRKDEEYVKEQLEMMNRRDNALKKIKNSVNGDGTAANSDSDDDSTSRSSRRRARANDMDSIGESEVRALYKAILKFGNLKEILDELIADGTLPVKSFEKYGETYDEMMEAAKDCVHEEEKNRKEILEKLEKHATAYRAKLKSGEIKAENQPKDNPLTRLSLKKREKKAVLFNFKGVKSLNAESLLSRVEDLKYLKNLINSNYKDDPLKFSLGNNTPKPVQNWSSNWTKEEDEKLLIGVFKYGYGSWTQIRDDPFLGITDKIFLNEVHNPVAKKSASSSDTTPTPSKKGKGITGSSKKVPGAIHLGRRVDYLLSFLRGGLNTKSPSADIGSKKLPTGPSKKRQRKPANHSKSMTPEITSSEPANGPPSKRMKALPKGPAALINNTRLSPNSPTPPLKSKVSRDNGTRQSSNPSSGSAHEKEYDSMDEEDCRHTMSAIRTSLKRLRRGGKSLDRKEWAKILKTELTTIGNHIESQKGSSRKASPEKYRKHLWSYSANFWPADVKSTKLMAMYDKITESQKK

Chain of Protein translocase subunit SecA (Escherichia coli (strain K12)) (P10408 whole entry): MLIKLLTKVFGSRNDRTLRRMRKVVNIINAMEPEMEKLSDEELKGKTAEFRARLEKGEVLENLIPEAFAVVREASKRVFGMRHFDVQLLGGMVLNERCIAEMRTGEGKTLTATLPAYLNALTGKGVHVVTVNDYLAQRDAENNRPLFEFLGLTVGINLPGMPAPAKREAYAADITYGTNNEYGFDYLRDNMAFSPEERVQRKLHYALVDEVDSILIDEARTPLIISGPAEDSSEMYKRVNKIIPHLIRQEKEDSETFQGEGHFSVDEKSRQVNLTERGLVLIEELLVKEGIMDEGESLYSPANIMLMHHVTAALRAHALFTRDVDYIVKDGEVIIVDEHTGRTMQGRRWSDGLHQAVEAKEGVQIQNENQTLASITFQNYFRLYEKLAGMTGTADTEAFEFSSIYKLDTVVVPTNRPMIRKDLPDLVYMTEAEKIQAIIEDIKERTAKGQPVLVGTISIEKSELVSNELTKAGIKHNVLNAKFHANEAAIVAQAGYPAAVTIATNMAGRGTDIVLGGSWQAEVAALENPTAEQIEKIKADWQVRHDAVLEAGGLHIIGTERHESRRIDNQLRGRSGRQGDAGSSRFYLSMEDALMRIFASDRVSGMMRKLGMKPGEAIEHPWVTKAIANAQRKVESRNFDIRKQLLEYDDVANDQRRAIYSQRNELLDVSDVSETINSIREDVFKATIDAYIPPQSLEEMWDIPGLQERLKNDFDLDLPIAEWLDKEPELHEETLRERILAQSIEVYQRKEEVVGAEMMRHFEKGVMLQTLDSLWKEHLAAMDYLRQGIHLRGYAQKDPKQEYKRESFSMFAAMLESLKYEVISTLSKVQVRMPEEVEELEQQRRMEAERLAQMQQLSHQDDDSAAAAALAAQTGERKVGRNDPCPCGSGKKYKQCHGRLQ
Chain of Sialic acid-binding Ig-like lectin 9 (Homo sapiens) (Q9Y336 whole entry): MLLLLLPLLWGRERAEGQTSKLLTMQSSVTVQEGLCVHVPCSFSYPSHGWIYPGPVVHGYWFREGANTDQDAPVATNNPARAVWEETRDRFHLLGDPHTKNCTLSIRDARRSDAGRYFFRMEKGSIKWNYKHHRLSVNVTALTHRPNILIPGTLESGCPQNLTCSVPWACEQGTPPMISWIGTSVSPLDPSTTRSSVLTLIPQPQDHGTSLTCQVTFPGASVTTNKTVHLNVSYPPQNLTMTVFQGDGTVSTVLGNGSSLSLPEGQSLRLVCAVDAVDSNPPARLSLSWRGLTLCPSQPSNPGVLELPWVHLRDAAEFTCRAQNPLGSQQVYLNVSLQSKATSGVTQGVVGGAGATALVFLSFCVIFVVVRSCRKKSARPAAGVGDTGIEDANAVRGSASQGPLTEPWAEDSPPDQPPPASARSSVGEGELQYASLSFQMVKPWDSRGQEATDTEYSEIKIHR

SMILES | Percent Effect [1] [%] | Percent Effect [2] [%] | Percent Effect [3] [%] | Percent Effect (Trypanosoma cruzi) [%] | Percent Effect [4] [%] | Percent Effect [5] [%] | Percent Effect (Homo sapiens) [%] | Percent Effect [6] [%] | Percent Effect [7] [%] | Percent Effect [8] [%]
COc1ccc(CNCc2ccc(N3CCCCC3)nc2)cc1OC | 0.873 | 15.4 | -8.85 | 5.92 | 2.87 | 8.62 | 2.97 | 8.13 | 25.3 | -9.53
Cc1noc(C2CCN(C(=O)CCNc3ncccn3)CC2)n1 | -0.897 | 12.8 | -14 | 5.92 | 0 | 9.98 | 14.8 | 6.22 | 22.9 | -4.88
C[C@]1(O)CCN(Cc2cncs2)C[C@@H]1Oc1cccc(F)c1 | 0.894 | 4 | 6.06 | -4.93 | 3.1 | -1.64 | 14.1 | 1.06 | 2.5 | -19.6
CC(NC(=O)N(C)CCCOc1ccc(F)cc1)c1nncn1C (stereo not given) | -2.67 | 8 | -3.38 | 0.803 | 5.76 | 17.4 | 8.6 | 4.74 | 10.3 | -10.2
CN(Cc1ccc2c(c1)OCCO2)C(=O)Cn1cccnc1=O | -4.28 | 10.7 | -2.28 | 3.41 | 1.33 | 16 | 6.87 | 6.84 | 12.8 | -8.2
CCN1CCn2nc(CCC(=O)N3CCCC3)cc2C1 | -6.01 | 2.7 | 0.796 | -3.98 | 0.35 | 19 | 8.04 | 5.85 | 14.6 | -5.3
COc1cccc(OCC2CCCN(C(C)=O)C2)c1 (stereo not given) | -1.78 | 14.7 | -3.67 | -0.395 | -3.1 | 25.4 | 8.14 | 2.12 | 15 | -24.1
O=S(=O)(NCCN1CCCCC1Cn1cncn1)c1ccccc1 (stereo not given) | -1.12 | 0 | 6.15 | 1.68 | 7.99 | -5.61 | -18.3 | 1.96 | 9.41 | -1.75
O=C(COCc1ccccc1)N1CCC(OCc2cccnc2)CC1 | -7.79 | 2.7 | 2.89 | -4.95 | -0.35 | 9.42 | 35.8 | 5.85 | 12.2 | -2.8
Cc1nc(C)n(CC2CN(CCOc3ccccc3F)CCO2)n1 (stereo not given) | -2.06 | 5.33 | -0.849 | 0.803 | -2.66 | -2.97 | 9.21 | -1.58 | 0 | -2.97
O=C(NCCn1nc2ccccn2c1=O)c1cccc2[nH]ncc12 | -1.51 | 20.5 | -7.98 | 6.29 | -3.69 | 21.9 | 13.6 | 4.31 | 22.9 | -8.5
c1cnc(N2CCC3(CCN(CC4CC4)CC3)CC2)nc1 | -6.61 | 3.9 | -1.99 | -2.82 | -5.67 | 6.09 | -6.66 | 5.79 | 12.8 | -1.89
Cc1cc(C2CCCN2CCCS(=O)(=O)c2ccccc2)no1 (stereo not given) | -1.74 | 5.13 | 19.5 | -1.41 | -1.23 | -8.11 | 8.46 | 3.35 | 8.43 | -1.93
CC(C)c1cc(NC(=O)CN2CCC(N3CCNC3=O)CC2)on1 | -2.95 | 15.6 | 8.63 | -6.16 | 1.02 | 0.877 | 23.3 | 5.88 | 11.8 | -7.14
Cc1noc(C(C)C)c1C(=O)NCCCOC(C)C | 0.204 | 2.6 | 15.3 | 0.373 | -2.25 | 6.67 | -3.84 | 0.98 | 9.41 | -6.89
Cc1c(F)cccc1CN1CCn2nc(CNC(=O)N(C)C)cc2C1 | -5.26 | 10.8 | 14.7 | 9.21 | 28.3 | 8.05 | 4.47 | 5.85 | 17.1 | -7.8
Cc1noc(C2CCN(C(=O)CN(C)c3ccc(Cl)cn3)CC2)n1 | -1.77 | 12.8 | -5.03 | 4.6 | 6.56 | 8.11 | 3.6 | 8.13 | 20.5 | -1.95
COCCN1CCCC12CCN(C(=O)CC1CCCC1)CC2 | -1.94 | -3.9 | 0.315 | 2.44 | 0 | -0.0858 | 16.7 | 5.8 | 12.5 | -2.58
CCCS(=O)(=O)N1CCN(c2ccnc(N3CCCC3)n2)CC1 | -0.256 | 0 | 12.4 | 6.89 | 8.04 | 6.85 | -21.8 | 2.66 | 4.88 | -3
